Here are results for seven compounds from PubChem BioAssay (NCATS).

A number with no mark means an inactive call. Inconclusive results are not listed. The source made the active and inactive calls. Unless noted, calls follow the shape of the dose curve; as a rule, active = well fitted curve in the direction sought with a large enough effect; inconclusive = small, poorly fitted or top-dose-only effect, or another doubt; inactive = no such curve, though single readings can be large; an effect the other way counts as inactive or inconclusive.

The target of test [1] is Lysosomal acid glucosylceramidase (Homo sapiens) (UniProt P04062). As to the kind of experiment: Glucocerebrosidase-p2 (AID 348; in the data active = potency below about 10 µM; also: potency is read from the fitted curve at half-maximal effect). Conditions: purified GBA, blue fluorogenic substrate, 40 min. The method, boiled down: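 Normal human glucocerebrosidase (0.2 nM) with blue fluorogenic substrate (80 uM final) in citrate/phosphate pH 5.9 with 10mM sodium taurocholate, 0.01% tween-20; 40 min RT, NaOH/glycine stop; fluorescence Ex 365/Em 440; AC50 from a titration from 0.6 nM upwards.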

In test [2] the target is Cytochrome P450 1A2 (Homo sapiens) (UniProt P05177). Briefly: p450-cyp1a2 (AID 410; calls by dose curve; also: potency is read from the fitted curve at half-maximal effect). Conditions: recombinant CYP1A2, luciferin-ME demethylation, luminescence; series mostly up to 57 µM. The method, boiled down:
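Luminescent demethylation readout: Luciferin-ME (100uM, equal to Km) turned over by 20nM CYP1A2 for 60 min at room temperature after NADPH regeneration addition, following 10 min compound preincubation. Normalization used 57 uM furafylline as full inhibition.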

The nature of test [3]: NFAT Signaling Pathway (AID 444; active = well fitted curve in either direction with a large enough effect, not every such curve was filed as active;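 also: carbachol stimulus at about its EC50 of 1 µM final; % is scaled to controls: 0 for no effect and ±100 for the full control effect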). Conditions: Jurkat NFAT-bla M1, carbachol, beta-lactamase ratio, 5 h; at 7.69 µM (top of the series) unless noted. In a few lines: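 Jurkat cells carrying an NFAT-driven β-lactamase reporter and co-transfected muscarinic M1 receptor were treated with compound plus carbachol (1 uM final, an EC50 level) for 5 h at 37 °C. CCF4 loading followed for 1 h at RT; 460/530 nm ratio gave %activity.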

Test [4] is described as follows: Stat Signaling Pathway (AID 446; active = well fitted curve in either direction with a large enough effect, not every such curve was filed as active;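 also: ME-180 cervical cancer cells given 40 pM IL-6 alongside compound; SIE-controlled beta-lactamase reporter measured as 460/530 nm FRET emission ratio; % is scaled to controls: 0 for no effect and ±100 for the full control effect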). The settings on record: ME-180 SIE beta-lactamase reporter, IL-6 stimulated, 5 h; at 7.69 µM (top of the series) unless noted. The method, boiled down: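 Emission at 460 and 530 nm (excitation 405 nm) reports SIE-controlled beta-lactamase in ME-180 cells. Cells received compound with 40 pM IL-6 for 5 hrs at 37 C; data scaled between 300 pM IL-6 and 125 nM JAK-inhibitor controls.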

Test [5] addresses Glucocorticoid receptor (Homo sapiens) (UniProt P04150). As to the kind of experiment: GR-GFP Redistribution (AID 450;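 active = compounds whose dose series gives a full or clear partial fitted curve of increased nuclear translocation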; also: potency is read from the fitted curve at half-maximal effect). Conditions: U2OS GR-GFP nuclear translocation, laser cytometry, 2 h.
For test [6] the target is unchanged. Briefly: GR-EFC Redistribution (AID 451; calls by dose curve; also: potency is read from the fitted curve at half-maximal effect). Conditions: CHO-K1 GR-EFC translocation, beta-gal luminescence, 2 h. The method, boiled down:
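CHO-K1 cells stably expressing nuclear-localized β-gal enzyme acceptor and GR fused C-terminally to the enzyme donor fragment; ligand-driven nuclear translocation restores β-gal by complementation. Compounds titrated up to 46 uM final, 2 h at 37 °C; luminescence read.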

Test [7] has as its target Mitogen-activated protein kinase 10 (Mus musculus) (UniProt Q61831). Briefly: JNK3 AlphaScreen Assay (AID 530; active = well fitted curve in either direction with a large enough effect, not every such curve was filed as active;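 also: kinase came from lysate of stimulated human HepG2 cells; signal reports phosphorylation of biotinylated GST-cJun 1-79 at Ser73 with 10 µM ATP; % is scaled to controls: 0 for no effect and ±100 for the full control effect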). The settings on record: JNK3 lysate, c-Jun phosphorylation; series mostly up to 57.1 µM. The method, boiled down:
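Phosphorylation of biotinylated GST-cJun(1-79) at Ser73 is measured by AlphaScreen proximity luminescence. Enzyme is JNK3 in HepG2 lysates activated with interleukin-1beta and tumor necrosis factor alpha; ATP is 10 uM final.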

In test [8] the target is Dual specificity protein kinase CLK4 (Homo sapiens) (UniProt Q9HAZ1). Briefly: qHTS Assay for Inhibitors of CDC-like Kinase 4 (Kinase-Glo Assay) (AID 1770). Also: nearly all actives have a fitted effect of over 65% in size. Also: potency is read from the fitted curve at half-maximal effect. The settings on record: recombinant Clk4, Kinase-Glo ATP depletion luminescence; series mostly up to 66.7 µM. The method, boiled down: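 Recombinant human Clk4 (25 nM) phosphorylated RS repeat peptide (100 uM) with 1 uM ATP in Tris pH 7.5/MgCl2/EGTA/DTT/Triton buffer for 4.5 h at room temperature. Residual ATP was quantified by Kinase-Glo luciferase luminescence.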
(In general: Quantitative high-throughput screening tests each substance at several concentrations.)

The target is the same in test [9]. As to the kind of experiment: qHTS Assay for Inhibitors of CDC-like Kinase 4 (ADP-Glo Assay) (AID 1771). Also: nearly all actives have a fitted effect of over 70% in size. Also: potency is read from the fitted curve at half-maximal effect. The settings on record: recombinant CLK4, ADP-Glo luminescence; series mostly up to 80 µM. In a few lines: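 ADP production was read by ADP-Glo luminescence after residual ATP depletion, following 1 h room-temperature reaction of 25 nM Clk4, 1 uM ATP and 100 uM RS peptide with MgCl2, EGTA, DTT and Triton X-100.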

Test [10] shares this target. As to the kind of experiment: qHTS Assay for Inhibitors of CDC-like Kinase 4 (ADP-FP Assay) (AID 1795). Also: nearly all actives have a fitted effect of over 60% in size. Also: potency is read from the fitted curve at half-maximal effect. Conditions: Transcreener ADP fluorescence polarization; series mostly up to 50 µM. In a few lines: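 Recombinant human Clk4 (6.25 nM) phosphorylated RS repeat peptide (100 uM) with 1 uM ATP in Tris pH 7.5/MgCl2/EGTA/DTT/Triton buffer for one hour. ADP was quantified by Transcreener competitive fluorescence polarization against an ADP calibration curve.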

In test [11] the target is Ubiquitin carboxyl-terminal hydrolase 1 (Homo sapiens) (UniProt O94782). Briefly: Inhibitors of USP1/UAF1: Pilot qHTS (AID 504865).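 Also: rhodamine fluorescence freed from ubiquitin-rhodamine substrate followed over time; top concentration of the series differs between compounds; % is scaled to controls: 0 for no effect and ±100 for the full control effect; nearly all actives have a fitted effect of over 35% in size.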 Conditions: purified USP1/UAF1, Ub-rhodamine cleavage fluorescence; series mostly up to 54.9 µM. The method, boiled down: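 USP1/UAF1 complex (1nM) preincubated with compound 15 min at room temperature, then Ub-Rho substrate (150nM final) added. Fluorescence read kinetically at 480/540 nm, 6 reads every 60 seconds. Buffer: 50mM HEPES pH 7.8, 0.5mM EDTA, 0.1 mg/ml BSA, 1mM TCEP, 0.01% Tween-20.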

Test [12] in a line: Primary qHTS for small molecule stabilizers of the endoplasmic reticulum resident proteome: Secreted ER Calcium Modulated Protein (SERCaMP) assay (AID 1508630). Also: % is scaled to controls: 0 for no effect and ±100 for the full control effect. Conditions: SH-SY5Y GLuc-SERCaMP (Gaussia luciferase released on ER calcium loss) secretion, thapsigargin, luminescence; series mostly up to 38.4 µM. The method, boiled down:
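The SH-SY5Y reporter protocol was run at 3 concentrations up to 38.3 uM (primary) or 11 concentrations (follow-up): 16 h compound, 100 nM thapsigargin for 4 h, then extracellular luciferase luminescence.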

The nature of test [13]: AP1 Signaling Pathway (AID 357; active = well fitted curve in either direction with a large enough effect, not every such curve was filed as active). The settings on record: ME-180 AP-1-bla reporter, EGF-induced, beta-lactamase ratio, 5 h; at 7.69 µM (top of the series) unless noted. In a few lines: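 AP-1-bla ME-180 cells, Opti-MEM + 0.5% dialyzed FBS, plated overnight 37 °C. Cpd titration + EC50 EGF, 5 h 37 °C. CCF4 2.5 h RT; ex 405, em 460/530 ratio → %activity, AC50.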
Test [14] concerns the target 3',5'-cyclic-AMP phosphodiesterase 4B (Homo sapiens) (UniProt Q07343). Briefly: qHTS Assay for Inhibitors of PDE-IV (AID 607; active = well fitted activation curve with a large enough effect in the main read-out, with a control signal flat, not every such curve was filed as active; also: % of control where 0% means no effect). Conditions: HEK293 ACTOne CNG channel cells, membrane potential fluorescence; series mostly up to 22.9 µM. The method, boiled down:
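The readout is membrane depolarisation from a cAMP-sensing CNG channel, detected with a potential dye at ex 535/em 590. Cells were HEK293-derived (endogenous PDE-IV) at 1000 cells/well, titrated up to 22.9 uM final.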

The target of test [15] is Cytochrome P450 3A4 (Homo sapiens) (UniProt P08684). Briefly: qHTS Assay for Activators of Cytochrome P450 3A4 (AID 885). Also: nearly all actives have a fitted effect of over 65% in size. The settings on record: recombinant CYP3A4, Luciferin-PPXE luminescence, 60 min; series mostly up to 57.1 µM. The method, boiled down: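 Activators are scored by enhanced luminescence from CYP3A4 conversion of luciferin-PPXE (25uM, equal to KM) to luciferin, after 60 min at RT with an NADPH-regenerating system.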

For test [16] the target is unchanged. Briefly: qHTS Assay for Inhibitors and Substrates of Cytochrome P450 3A4 (AID 884). Also: potency is read from the fitted curve at half-maximal effect; nearly all actives have a fitted effect of over 50% in size. Conditions: recombinant CYP3A4, Luciferin-PPXE luminescence; series mostly up to 57.1 µM. The method, boiled down: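 Luminescent readout of luciferin produced by CYP3A4 (20 nM) dealkylation of Luciferin-PPXE, 25 uM (its KM). NADPH-driven reaction ran 60 min at RT after 10 min compound preincubation; data scaled to 57 uM ketoconazole as 100% inhibition.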

For test [17], the target named is Cytochrome P450 2D6 (Homo sapiens) (UniProt P10635). As to the kind of experiment: qHTS Assay for Inhibitors and Substrates of Cytochrome P450 2D6 (AID 891). Also: potency is read from the fitted curve at half-maximal effect; nearly all actives have a fitted effect of over 60% in size. The settings on record: recombinant CYP2D6, luciferin-ME EGE luminescence; series mostly up to 57.1 µM. The method, boiled down:
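Luminescent read-out of luciferin formed by 5 nM human CYP2D6 demethylating 30 uM Luciferin-ME EGE (Km level) over 60 min at room temperature after NADPH regeneration addition. Data normalized to full inhibition by 1.43 uM quinidine.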

Test [18] can be described thus: qHTS Assay for Identification of Small Molecule Agonists for Hypoxia Response Element Signaling Pathway (AID 914; active = well fitted activation curve with a large enough effect in the signal ratio, with a control signal flat, not every such curve was filed as active; the % refers to the signal ratio; also: potency is read from the fitted curve at half-maximal effect). The settings on record: ME-180 (cervical carcinoma) HRE-bla reporter, beta-lactamase ratio, CoCl2, 17 h; activation: stronger effect = higher value. The method, boiled down: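 Compounds in a titration series were added to ME-180 reporter cells alongside an EC50 level of CoCl2. After 17 hours, beta-lactamase activity was read as the 460nm/530nm emission ratio of CCF4, giving AC50 values.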

Sequence of Lysosomal acid glucosylceramidase (Homo sapiens) (P04062 whole entry, looked up): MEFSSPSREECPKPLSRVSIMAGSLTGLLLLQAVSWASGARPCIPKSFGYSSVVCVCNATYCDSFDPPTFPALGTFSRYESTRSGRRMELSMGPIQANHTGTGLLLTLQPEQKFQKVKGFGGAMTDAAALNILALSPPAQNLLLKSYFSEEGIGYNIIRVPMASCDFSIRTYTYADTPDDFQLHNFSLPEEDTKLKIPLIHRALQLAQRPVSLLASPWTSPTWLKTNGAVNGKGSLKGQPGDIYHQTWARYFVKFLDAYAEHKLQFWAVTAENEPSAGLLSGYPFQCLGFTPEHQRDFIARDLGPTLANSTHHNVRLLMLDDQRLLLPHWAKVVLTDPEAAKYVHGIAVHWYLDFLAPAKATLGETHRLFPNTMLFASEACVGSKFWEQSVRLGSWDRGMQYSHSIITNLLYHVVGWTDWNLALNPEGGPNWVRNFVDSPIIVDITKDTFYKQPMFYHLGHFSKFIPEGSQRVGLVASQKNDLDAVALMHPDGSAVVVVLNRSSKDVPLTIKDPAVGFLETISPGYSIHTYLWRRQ
Sequence of Ubiquitin carboxyl-terminal hydrolase 1 (Homo sapiens) (O94782 whole entry, looked up): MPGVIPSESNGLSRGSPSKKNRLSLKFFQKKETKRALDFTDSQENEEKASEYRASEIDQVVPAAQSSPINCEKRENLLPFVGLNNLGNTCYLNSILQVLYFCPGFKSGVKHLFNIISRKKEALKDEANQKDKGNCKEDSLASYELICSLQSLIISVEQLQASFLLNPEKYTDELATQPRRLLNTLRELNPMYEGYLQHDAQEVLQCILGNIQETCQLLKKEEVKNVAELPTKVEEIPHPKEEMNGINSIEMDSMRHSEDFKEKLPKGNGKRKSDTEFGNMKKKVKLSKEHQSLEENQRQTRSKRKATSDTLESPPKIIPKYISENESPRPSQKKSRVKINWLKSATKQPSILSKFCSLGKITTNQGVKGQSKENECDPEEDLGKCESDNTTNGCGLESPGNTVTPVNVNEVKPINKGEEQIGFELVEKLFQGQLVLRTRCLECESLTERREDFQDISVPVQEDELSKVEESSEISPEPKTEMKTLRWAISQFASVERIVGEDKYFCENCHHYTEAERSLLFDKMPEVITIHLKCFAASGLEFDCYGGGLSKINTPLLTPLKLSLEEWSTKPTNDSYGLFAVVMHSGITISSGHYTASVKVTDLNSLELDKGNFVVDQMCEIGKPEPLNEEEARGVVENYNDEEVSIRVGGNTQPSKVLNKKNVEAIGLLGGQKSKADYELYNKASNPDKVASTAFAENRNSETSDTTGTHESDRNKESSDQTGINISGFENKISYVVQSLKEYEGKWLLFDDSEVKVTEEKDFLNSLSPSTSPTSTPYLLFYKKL
Sequence of Dual specificity protein kinase CLK4 (Homo sapiens) (Q9HAZ1 whole entry, looked up): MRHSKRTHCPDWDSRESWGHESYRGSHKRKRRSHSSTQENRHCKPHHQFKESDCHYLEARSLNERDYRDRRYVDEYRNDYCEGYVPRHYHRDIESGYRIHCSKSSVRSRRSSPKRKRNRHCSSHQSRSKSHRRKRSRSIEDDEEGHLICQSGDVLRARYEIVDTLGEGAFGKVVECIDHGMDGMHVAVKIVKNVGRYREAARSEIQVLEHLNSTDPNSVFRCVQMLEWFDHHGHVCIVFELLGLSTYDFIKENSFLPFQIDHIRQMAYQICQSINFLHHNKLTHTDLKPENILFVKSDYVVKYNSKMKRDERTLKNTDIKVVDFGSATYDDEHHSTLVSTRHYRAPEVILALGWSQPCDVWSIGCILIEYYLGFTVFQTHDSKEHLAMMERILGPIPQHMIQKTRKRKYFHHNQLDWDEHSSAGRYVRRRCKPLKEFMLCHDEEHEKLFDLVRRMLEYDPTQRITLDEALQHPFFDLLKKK
Sequence of Cytochrome P450 1A2 (Homo sapiens) (P05177 whole entry, looked up): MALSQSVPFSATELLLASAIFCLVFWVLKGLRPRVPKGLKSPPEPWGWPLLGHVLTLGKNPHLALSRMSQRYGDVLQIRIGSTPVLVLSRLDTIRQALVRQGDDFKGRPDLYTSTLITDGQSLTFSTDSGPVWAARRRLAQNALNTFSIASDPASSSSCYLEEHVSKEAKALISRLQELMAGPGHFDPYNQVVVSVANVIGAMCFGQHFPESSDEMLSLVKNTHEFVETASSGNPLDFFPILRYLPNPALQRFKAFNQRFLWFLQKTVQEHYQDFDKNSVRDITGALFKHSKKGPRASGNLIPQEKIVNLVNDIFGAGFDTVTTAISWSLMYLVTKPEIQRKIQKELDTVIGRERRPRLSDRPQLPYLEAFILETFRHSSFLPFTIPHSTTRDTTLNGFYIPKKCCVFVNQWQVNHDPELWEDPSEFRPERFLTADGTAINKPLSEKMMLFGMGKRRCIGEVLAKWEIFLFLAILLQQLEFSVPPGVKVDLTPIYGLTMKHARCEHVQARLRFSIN
Sequence of Cytochrome P450 3A4 (Homo sapiens) (P08684 whole entry, looked up): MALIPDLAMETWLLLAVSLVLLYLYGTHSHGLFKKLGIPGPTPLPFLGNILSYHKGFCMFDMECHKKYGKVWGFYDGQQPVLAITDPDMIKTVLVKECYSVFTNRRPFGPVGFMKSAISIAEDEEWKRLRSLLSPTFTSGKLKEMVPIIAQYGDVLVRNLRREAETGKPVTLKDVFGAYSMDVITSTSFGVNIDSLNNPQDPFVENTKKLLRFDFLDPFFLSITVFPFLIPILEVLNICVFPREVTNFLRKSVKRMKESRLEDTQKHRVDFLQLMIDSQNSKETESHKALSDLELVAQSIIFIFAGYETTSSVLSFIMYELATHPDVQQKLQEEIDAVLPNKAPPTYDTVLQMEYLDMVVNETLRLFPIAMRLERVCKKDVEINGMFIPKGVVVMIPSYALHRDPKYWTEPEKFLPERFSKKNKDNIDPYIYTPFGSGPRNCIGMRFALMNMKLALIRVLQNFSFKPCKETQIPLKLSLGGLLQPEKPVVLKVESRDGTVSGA
Sequence of Glucocorticoid receptor (Homo sapiens) (P04150 whole entry, looked up): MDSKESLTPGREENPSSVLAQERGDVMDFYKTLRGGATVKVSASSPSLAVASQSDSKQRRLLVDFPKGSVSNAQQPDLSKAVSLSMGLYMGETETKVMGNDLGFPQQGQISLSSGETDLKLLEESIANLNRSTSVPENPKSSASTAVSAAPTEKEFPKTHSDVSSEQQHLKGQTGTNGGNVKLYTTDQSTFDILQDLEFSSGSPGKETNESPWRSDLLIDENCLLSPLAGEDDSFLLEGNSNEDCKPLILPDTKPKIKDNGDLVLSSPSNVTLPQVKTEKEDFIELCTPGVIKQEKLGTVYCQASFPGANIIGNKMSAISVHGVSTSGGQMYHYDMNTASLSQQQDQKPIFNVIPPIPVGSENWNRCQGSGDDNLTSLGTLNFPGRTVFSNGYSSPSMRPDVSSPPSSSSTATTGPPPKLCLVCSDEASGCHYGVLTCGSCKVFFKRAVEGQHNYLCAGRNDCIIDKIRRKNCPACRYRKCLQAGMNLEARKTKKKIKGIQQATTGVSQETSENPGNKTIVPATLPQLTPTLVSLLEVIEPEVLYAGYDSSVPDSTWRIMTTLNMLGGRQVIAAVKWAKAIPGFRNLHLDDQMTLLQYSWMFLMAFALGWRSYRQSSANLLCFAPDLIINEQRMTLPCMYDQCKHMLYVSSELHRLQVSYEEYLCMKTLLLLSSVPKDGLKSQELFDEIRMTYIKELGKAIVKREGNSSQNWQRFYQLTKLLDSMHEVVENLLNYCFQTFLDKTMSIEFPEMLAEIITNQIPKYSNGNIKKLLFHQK
Sequence of 3',5'-cyclic-AMP phosphodiesterase 4B (Homo sapiens) (Q07343 whole entry, looked up): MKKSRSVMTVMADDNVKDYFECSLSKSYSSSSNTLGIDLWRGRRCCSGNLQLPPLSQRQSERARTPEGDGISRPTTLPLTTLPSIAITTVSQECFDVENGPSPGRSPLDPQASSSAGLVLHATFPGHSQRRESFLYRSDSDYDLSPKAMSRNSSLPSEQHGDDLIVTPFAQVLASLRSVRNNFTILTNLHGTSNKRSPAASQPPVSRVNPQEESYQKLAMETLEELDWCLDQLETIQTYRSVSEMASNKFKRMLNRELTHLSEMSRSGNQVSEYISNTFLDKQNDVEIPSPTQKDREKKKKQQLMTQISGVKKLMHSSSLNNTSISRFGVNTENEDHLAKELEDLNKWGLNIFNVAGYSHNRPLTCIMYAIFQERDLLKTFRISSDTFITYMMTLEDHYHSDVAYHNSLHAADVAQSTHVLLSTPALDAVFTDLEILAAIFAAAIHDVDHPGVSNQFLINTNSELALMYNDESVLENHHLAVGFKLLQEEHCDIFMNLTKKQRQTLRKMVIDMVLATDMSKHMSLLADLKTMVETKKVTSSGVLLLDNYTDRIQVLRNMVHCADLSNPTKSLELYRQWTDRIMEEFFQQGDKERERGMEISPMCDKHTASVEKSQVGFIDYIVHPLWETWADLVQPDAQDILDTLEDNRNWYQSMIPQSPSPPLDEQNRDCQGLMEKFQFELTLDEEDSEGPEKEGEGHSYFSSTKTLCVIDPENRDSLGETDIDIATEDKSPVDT
Sequence of Cytochrome P450 2D6 (Homo sapiens) (P10635 whole entry, looked up): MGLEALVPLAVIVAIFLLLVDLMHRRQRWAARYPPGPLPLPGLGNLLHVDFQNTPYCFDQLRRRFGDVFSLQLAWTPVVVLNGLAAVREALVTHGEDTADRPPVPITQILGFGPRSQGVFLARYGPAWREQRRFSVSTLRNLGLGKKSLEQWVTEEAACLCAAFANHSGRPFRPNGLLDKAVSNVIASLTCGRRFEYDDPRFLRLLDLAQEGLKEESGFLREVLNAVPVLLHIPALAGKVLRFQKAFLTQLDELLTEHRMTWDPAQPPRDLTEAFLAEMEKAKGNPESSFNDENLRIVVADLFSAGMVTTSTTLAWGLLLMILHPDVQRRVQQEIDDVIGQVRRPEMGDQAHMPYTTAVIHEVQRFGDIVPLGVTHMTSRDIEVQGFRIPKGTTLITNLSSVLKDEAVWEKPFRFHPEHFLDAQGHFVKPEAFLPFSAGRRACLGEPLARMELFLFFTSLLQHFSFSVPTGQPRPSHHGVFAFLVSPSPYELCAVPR

With `Cn1cc(-c2nc3cnc(Oc4cccc(Cl)c4)nc3n(C3CC3)c2=O)c2ccccc21`, the Potency in test [1] was above 11.4 µM; in test [2] it was 12.6 µM (active); in [5], above 9.22 µM; in test [6], above 46 µM. Also, the activity change, negative = inhibition in test [3] was 6.59%. Further, the activity, negative = inhibition in test [4] is 9.54%. For the same compound, the Potency result in test [7], in [8], in [9], in [10] and in [11] was “inactive” in each case. For the same compound, the outcome in [12] was inactive.
Regarding `FC(F)(F)c1ccccc1-c1nccc(NCCN2CCOCC2)n1`, the Potency in test [1] was above 11.4 µM; in test [5], above 46 µM; in test [6] it was above 46 µM. Moreover, in [13], the activity change, negative = inhibition is 27.9%. For the same compound, in test [4], the activity, negative = inhibition is -13.3%. For the same compound, the Potency result in test [7], in test [14], in test [15], in [8], in test [9] and in [10] was “inactive” in each case. Further, the Potency entry in [11] is “inactive”. The outcome in [12] was inactive.
Take `COc1ccc(-n2c(=O)c(-c3cccs3)nc3cnc(Nc4ccccc4)nc32)cc1`: the Potency in test [1] is above 11.4 µM; in test [5], above 9.22 µM; in [6], above 46 µM. Further, the activity change, negative = inhibition in test [13] is -7.98%. The activity, negative = inhibition in [4] is -8.99%. In addition, the Potency entry in test [7], in [14], in [8], in test [9], in test [10] and in test [11] was “inactive” throughout. Besides, the outcome in test [12] was inactive.
Turning to `CS(=O)(=O)Nc1cccc(-c2ccc3ncnc(N4CCOCC4)c3c2)c1`, the Potency in [1] is above 11.4 µM; in [2], 12.6 µM (active); in test [5] it was above 46 µM; in test [6] it was above 46 µM; in test [16] it was 7.94 µM (active); in test [8] it was 7.94 µM (active). The Potency in test [9] was 6.31 µM (active); in test [10], 7.08 µM (active). Moreover, the activity, negative = inhibition in test [4] is -11.8%. Also, the Potency entry in test [7], in test [15] and in [11] was “inactive” each time. Further, the outcome in [12] was inactive.
As to `c1cn(-c2ccnc(-c3ccc4c(c3)OCO4)n2)cn1`, the Potency in [1] is above 11.4 µM; in test [2], 0.0251 µM (active); in test [5] it was above 46 µM; in test [6] it was above 46 µM; in test [16], 0.631 µM (active); in [17], 3.16 µM (active). Besides, the Potency is 2.51 µM (active) in test [8], 2.24 µM (active) in test [9] and 3.98 µM (active) in test [10]. Also, in test [3], the activity change, negative = inhibition was 17.8%. Besides, in test [4], the activity, negative = inhibition was 5.91%. Also, the Potency entry in test [7], in [14], in test [15] and in [11] was “inactive” in each case. Also, the result in [12] was inactive.
Take `COc1ncc2nc(-c3cn(C)c4ccccc34)c(=O)n(CCc3ccccc3)c2n1`: the Potency is above 11.4 µM in test [1], above 9.22 µM in [5], above 46 µM in test [6] and 1 µM (active) in test [18]. In addition, the activity change, negative = inhibition is 24.3% in test [13] and -1.31% in [3]. Besides, the Potency result in [8], in test [9], in test [10] and in [11] was “inactive” each time. The result in test [12] was inactive.
Regarding `CCNc1ncc2nc(-c3ccc(F)cc3)c(=O)n(CCc3ccccc3)c2n1`, the Potency is above 11.4 µM in test [1], above 9.22 µM in test [5], above 46 µM in test [6] and 0.398 µM (active) in test [18]. Further, the results for the activity change, negative = inhibition in [13] and in [3] were 12.6% and -12.8%, respectively. The Potency result in test [7], in test [8], in test [9], in [10] and in test [11] was “inactive” in each case. For the same compound, the result in test [12] was inactive.
